According to publication PMC7862700, “An all-to-all approach to the identification of sequence-specific readers for epigenetic DNA modifications on cytosine”:

Assays:
Test in all cases: DAPPL (digital affinity profiling via proximity ligation, sequencing); 10 mM Tris-HCl pH 7.5, 50 mM NaCl, 1 mM DTT, 4% glycerol, room temperature, 30 min; GST-TFs on glutathione beads, 16-mer random dsDNA library, 0.1% formaldehyde crosslink after washing; high values mean tight binding
Settings in all cases: protein: recombinant; tags: N-terminal GST; dsDNA, one strand shown
FLI1 = biological target: T1, FLI1 (Homo sapiens, UniProt Q01543 1-452)
T1 sequence: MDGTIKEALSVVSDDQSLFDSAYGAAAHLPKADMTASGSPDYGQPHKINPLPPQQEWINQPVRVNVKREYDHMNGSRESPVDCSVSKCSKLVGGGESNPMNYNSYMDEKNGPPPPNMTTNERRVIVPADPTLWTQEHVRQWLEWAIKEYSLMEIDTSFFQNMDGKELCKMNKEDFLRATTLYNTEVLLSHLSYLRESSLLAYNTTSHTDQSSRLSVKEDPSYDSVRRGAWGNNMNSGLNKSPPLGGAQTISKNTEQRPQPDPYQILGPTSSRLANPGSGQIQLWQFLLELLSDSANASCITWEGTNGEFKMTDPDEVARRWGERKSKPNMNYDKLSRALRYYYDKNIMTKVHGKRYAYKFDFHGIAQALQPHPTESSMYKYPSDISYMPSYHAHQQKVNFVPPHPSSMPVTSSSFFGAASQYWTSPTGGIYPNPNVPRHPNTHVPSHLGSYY
In short: (§1)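 Pools were built from human transcription factors expressed in yeast as GST fusions, captured on glutathione beads and DNA-barcoded, along with a tag-only sample. Incubation with 200 nmole of a 16-mer random double-stranded DNA library lasted 30 min at room temperature in Tris/NaCl/DTT/glycerol buffer, and was followed by washing, 0.1% formaldehyde crosslinking, proximity ligation, PCR amplification and Illumina NextSeq500 sequencing. Binding signal is the quotient of each hexamer's read frequency for a factor and its frequency for the tag-only sample.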

ELK1 = biological target: T2, ELK1 (Homo sapiens, UniProt P19419 1-428)
T2 sequence: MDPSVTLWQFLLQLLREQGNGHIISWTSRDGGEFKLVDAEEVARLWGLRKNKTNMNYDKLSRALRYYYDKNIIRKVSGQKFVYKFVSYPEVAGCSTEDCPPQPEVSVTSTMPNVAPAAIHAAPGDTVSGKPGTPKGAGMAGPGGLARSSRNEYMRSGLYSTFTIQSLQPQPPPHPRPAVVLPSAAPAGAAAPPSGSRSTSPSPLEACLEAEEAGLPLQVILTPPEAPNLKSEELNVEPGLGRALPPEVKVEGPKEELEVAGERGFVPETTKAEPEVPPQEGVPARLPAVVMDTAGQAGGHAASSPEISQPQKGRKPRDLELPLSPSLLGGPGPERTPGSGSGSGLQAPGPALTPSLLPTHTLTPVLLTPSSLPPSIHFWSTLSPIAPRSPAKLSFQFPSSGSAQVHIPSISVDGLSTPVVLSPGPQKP
In short: as §1

GABPA = biological target: T3, GABPA (Homo sapiens, UniProt Q06546 1-454)
T3 sequence: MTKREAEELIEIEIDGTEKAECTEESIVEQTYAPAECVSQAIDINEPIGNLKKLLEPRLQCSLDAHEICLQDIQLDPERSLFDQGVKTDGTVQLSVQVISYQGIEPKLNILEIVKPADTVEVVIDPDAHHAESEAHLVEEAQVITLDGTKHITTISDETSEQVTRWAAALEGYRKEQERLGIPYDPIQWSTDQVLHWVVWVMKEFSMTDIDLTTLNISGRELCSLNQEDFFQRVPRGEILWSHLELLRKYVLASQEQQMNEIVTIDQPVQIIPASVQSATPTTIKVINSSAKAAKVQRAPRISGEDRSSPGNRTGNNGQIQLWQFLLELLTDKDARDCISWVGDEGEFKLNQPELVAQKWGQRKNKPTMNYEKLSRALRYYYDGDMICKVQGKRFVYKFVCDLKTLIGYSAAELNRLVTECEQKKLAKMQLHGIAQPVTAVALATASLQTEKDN
In short: as §1

ERG = biological target: T4, ERG (Homo sapiens, UniProt P11308 1-479)
T4 sequence: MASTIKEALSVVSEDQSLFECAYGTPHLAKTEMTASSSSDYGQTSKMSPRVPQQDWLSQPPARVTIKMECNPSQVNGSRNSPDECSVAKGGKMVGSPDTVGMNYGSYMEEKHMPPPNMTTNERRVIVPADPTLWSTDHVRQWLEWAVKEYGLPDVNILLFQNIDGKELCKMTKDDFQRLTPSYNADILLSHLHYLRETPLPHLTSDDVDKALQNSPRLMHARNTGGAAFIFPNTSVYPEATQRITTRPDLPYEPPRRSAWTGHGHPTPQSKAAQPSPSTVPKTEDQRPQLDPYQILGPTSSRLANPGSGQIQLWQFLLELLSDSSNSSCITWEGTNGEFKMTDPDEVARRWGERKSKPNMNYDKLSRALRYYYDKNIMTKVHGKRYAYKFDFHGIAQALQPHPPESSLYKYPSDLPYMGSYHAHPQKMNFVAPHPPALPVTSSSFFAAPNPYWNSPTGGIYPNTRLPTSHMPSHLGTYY
In short: as §1

ELF1 = ELF1 (Homo sapiens, UniProt P32519 1-619)
In short: as §1

EHF = biological target: T5, EHF (Homo sapiens, UniProt Q9NZC4 1-300)
T5 sequence: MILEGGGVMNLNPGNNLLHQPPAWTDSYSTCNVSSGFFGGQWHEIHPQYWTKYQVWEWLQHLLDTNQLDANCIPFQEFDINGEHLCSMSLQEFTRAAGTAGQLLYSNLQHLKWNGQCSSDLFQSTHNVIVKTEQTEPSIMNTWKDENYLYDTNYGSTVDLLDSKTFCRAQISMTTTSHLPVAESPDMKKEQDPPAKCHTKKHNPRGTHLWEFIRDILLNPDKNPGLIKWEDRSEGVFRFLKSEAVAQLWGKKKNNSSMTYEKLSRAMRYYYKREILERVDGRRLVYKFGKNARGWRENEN
In short: as §1

SPI1 = SPI1 (Homo sapiens, UniProt P17947 1-270)
In short: as §1

SPIB = SPIB (Homo sapiens, UniProt Q01892 1-262)
In short: as §1

ELK3 = biological target: T6, ELK3 (Homo sapiens, UniProt P41970 1-407)
T6 sequence: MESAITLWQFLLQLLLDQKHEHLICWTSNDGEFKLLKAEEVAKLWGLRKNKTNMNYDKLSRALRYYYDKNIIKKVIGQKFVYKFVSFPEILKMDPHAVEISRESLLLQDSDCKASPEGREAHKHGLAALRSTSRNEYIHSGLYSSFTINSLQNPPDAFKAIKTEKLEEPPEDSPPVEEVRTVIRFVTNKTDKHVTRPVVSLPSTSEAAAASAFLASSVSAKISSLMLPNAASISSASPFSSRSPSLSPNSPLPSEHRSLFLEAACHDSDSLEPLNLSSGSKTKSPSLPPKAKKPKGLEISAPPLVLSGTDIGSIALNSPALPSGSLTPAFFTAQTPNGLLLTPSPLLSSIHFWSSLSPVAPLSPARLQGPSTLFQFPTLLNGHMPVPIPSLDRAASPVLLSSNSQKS
In short: as §1

FEV = biological target: T7, FEV (Homo sapiens, UniProt Q99581 1-238)
T7 sequence: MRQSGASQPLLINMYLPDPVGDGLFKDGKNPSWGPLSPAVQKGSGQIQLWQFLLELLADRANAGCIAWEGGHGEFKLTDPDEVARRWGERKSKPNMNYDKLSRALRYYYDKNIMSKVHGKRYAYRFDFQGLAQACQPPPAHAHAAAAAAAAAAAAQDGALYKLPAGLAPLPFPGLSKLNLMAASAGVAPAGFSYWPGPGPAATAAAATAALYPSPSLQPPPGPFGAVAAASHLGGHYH
In short: as §1

ETV5 = ETV5 (Homo sapiens, UniProt P41161 1-510)
In short: as §1

SPIC = biological target: T8, SPIC (Homo sapiens, UniProt Q8N5J4 1-248)
T8 sequence: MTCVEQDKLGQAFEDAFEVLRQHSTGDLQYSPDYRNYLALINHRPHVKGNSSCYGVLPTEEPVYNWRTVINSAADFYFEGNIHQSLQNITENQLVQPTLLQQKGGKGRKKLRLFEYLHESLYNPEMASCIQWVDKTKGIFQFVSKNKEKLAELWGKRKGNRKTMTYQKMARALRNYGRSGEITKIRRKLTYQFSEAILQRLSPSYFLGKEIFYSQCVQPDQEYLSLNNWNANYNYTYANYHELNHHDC
In short: as §1

ELF4 = ELF4 (Homo sapiens, UniProt Q99607 1-663)
In short: as §1

ELK4 = biological target: T9, ELK4 (Homo sapiens, UniProt P28324-2 1-405)
T9 sequence: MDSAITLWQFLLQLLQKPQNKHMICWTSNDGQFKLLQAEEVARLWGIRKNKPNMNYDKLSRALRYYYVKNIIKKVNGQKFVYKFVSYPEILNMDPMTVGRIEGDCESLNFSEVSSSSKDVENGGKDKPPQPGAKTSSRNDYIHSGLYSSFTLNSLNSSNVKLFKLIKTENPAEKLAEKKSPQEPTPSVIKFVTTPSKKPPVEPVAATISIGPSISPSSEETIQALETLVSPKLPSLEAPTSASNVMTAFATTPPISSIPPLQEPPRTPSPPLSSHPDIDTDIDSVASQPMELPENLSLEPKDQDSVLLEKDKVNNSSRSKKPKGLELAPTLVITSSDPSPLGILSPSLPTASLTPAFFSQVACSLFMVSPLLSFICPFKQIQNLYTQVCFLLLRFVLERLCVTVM
In short: as §1

ETV2 = biological target: T10, ETV2 (Homo sapiens, UniProt O00321 1-342)
T10 sequence: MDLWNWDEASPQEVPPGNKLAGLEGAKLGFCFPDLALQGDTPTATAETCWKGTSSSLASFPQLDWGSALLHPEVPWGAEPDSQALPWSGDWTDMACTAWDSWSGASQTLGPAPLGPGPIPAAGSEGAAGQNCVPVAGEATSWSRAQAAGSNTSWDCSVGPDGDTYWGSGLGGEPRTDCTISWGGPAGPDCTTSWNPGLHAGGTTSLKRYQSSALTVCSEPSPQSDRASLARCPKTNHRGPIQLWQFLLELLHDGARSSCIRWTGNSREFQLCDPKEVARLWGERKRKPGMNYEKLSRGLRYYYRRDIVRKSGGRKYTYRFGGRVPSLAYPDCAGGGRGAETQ
In short: as §1

ELF3 = biological target: T11, ELF3 (Homo sapiens, UniProt P78545 1-371)
T11 sequence: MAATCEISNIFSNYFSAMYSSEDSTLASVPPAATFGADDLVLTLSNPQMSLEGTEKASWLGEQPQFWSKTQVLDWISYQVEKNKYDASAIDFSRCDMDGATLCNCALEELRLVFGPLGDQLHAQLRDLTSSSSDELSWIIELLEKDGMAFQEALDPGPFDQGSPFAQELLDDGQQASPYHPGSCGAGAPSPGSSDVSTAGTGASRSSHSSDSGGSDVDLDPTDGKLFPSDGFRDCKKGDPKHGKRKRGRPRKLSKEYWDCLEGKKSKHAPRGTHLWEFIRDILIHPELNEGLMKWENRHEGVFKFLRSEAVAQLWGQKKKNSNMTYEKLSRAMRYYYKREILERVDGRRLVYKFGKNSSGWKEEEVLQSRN
In short: as §1

ETV1 = ETV1 (Homo sapiens, UniProt P50549 1-477)
In short: as §1

Sequence of ELF1 (P32519 whole entry): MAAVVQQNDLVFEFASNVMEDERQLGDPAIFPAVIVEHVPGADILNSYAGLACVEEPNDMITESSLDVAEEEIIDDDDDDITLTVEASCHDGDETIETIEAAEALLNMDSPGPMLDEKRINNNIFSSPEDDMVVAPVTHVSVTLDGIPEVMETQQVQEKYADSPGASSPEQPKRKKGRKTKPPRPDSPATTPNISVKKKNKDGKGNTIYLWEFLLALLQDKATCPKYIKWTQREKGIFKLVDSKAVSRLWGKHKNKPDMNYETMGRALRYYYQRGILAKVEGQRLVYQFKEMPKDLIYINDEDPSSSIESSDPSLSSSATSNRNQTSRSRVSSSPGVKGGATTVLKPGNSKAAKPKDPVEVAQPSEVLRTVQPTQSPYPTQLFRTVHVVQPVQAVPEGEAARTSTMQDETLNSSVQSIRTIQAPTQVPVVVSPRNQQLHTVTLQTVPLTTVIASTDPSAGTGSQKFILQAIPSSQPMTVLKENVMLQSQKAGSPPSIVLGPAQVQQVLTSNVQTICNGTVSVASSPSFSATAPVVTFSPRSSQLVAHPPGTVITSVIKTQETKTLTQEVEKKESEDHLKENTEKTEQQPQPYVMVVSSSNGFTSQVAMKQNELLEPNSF
Sequence of ELF4 (Q99607 whole entry): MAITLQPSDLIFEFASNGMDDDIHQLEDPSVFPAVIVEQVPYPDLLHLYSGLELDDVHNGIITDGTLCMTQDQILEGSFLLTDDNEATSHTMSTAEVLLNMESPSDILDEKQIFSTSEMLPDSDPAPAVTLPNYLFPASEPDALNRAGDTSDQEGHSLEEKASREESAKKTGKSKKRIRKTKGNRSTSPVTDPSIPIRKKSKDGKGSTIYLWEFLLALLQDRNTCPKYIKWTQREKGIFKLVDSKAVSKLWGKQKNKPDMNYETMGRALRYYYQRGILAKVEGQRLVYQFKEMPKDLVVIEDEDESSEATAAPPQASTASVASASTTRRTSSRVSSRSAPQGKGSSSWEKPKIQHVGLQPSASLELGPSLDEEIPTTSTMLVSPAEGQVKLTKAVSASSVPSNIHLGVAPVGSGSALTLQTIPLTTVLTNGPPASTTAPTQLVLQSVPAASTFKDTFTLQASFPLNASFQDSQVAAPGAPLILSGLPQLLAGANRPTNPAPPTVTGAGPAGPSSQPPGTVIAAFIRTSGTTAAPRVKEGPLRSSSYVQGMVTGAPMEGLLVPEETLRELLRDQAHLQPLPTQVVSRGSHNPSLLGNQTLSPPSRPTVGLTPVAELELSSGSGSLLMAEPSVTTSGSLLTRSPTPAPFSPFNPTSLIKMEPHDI
Sequence of SPIB (Q01892 whole entry): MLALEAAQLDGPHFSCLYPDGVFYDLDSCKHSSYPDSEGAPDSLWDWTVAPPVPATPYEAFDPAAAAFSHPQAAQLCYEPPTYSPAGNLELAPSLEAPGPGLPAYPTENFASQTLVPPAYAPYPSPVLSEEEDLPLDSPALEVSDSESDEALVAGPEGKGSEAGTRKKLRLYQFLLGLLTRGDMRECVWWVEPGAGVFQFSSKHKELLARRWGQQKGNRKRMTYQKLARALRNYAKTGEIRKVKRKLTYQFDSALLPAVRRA
Sequence of ETV1 (P50549 whole entry): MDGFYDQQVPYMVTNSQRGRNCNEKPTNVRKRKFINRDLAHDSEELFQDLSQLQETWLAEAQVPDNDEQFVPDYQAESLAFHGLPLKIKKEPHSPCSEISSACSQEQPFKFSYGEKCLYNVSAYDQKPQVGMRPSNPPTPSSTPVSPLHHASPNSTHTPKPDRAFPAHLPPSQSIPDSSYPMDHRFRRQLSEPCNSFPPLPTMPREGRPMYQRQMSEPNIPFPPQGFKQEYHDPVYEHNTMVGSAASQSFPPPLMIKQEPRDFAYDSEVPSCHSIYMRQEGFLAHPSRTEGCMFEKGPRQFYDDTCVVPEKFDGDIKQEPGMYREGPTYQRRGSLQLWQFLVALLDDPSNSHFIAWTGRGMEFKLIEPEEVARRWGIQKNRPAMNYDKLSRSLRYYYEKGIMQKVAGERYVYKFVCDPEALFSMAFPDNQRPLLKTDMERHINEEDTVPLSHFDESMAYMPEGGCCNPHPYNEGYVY
Sequence of ETV5 (P41161 whole entry): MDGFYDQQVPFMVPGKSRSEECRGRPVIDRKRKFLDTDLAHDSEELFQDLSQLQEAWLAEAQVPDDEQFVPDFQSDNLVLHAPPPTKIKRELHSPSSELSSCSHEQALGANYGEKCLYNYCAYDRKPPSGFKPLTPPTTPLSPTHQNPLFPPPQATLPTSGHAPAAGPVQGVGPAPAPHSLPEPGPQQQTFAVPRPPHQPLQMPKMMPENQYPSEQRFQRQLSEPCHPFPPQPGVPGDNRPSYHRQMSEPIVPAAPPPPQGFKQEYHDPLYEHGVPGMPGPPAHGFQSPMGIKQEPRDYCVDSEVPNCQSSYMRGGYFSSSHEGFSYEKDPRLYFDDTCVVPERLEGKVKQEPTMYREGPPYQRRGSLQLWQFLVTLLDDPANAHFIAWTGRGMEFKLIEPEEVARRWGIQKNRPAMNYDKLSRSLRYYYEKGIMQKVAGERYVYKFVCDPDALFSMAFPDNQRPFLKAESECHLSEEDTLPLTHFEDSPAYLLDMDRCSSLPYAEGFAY

| Sequence | binding signal (FLI1) | binding signal (ELK1) | binding signal (GABPA) | binding signal (ERG) | binding signal (ELF1) | binding signal (EHF) | binding signal (SPI1) | binding signal (SPIB) | binding signal (ELK3) | binding signal (FEV) | binding signal (ETV5) | binding signal (SPIC) | binding signal (ELF4) | binding signal (ELK4) | binding signal (ETV2) | binding signal (ELF3) | binding signal (ETV1) |
| --- | --- | --- | --- | --- | --- | --- | --- | --- | --- | --- | --- | --- | --- | --- | --- | --- | --- |
| CATAAC | 1.09 fold enrichment (6-mer frequency, TF over GST control) | 1.2 fold enrichment (6-mer frequency, TF over GST control) | 1.15 fold enrichment (6-mer frequency, TF over GST control) | 1.1 fold enrichment (6-mer frequency, TF over GST control) | 1.22 fold enrichment (6-mer frequency, TF over GST control) | 1.09 fold enrichment (6-mer frequency, TF over GST control) | 1.16 fold enrichment (6-mer frequency, TF over GST control) | 1.13 fold enrichment (6-mer frequency, TF over GST control) | 1.18 fold enrichment (6-mer frequency, TF over GST control) | 1.08 fold enrichment (6-mer frequency, TF over GST control) | 1.16 fold enrichment (6-mer frequency, TF over GST control) | 1.2 fold enrichment (6-mer frequency, TF over GST control) | 1.1 fold enrichment (6-mer frequency, TF over GST control) | 1.25 fold enrichment (6-mer frequency, TF over GST control) | 1.11 fold enrichment (6-mer frequency, TF over GST control) | 1.13 fold enrichment (6-mer frequency, TF over GST control) | 1.1 fold enrichment (6-mer frequency, TF over GST control) |
| ACTGCA | 1.1 fold enrichment (6-mer frequency, TF over GST control) | 1.17 fold enrichment (6-mer frequency, TF over GST control) | 1.05 fold enrichment (6-mer frequency, TF over GST control) | 1.09 fold enrichment (6-mer frequency, TF over GST control) | 1.19 fold enrichment (6-mer frequency, TF over GST control) | 1.12 fold enrichment (6-mer frequency, TF over GST control) | 1.27 fold enrichment (6-mer frequency, TF over GST control) | 1.15 fold enrichment (6-mer frequency, TF over GST control) | 1.11 fold enrichment (6-mer frequency, TF over GST control) | 1.18 fold enrichment (6-mer frequency, TF over GST control) | 1.2 fold enrichment (6-mer frequency, TF over GST control) | 1.34 fold enrichment (6-mer frequency, TF over GST control) | 1.09 fold enrichment (6-mer frequency, TF over GST control) | 1.25 fold enrichment (6-mer frequency, TF over GST control) | 1 fold enrichment (6-mer frequency, TF over GST control) | 1.08 fold enrichment (6-mer frequency, TF over GST control) | 1.01 fold enrichment (6-mer frequency, TF over GST control) |
